Data on 27 compounds can be found in ChEMBL document CHEMBL1157539, “Thousands of chemical starting points for antimalarial lead identification” (Nature, 2010).

Common to all, as to type: functional
Assay [1] concerns Plasmodium falciparum. In words: GSK_TCMDC: Inhibition of Plasmodium falciparum 3D7 in whole red blood cells, using parasite LDH activity as an index of growth. Test compounds present at 2uM.
Assay [2] relates to Plasmodium falciparum. In words: GSK_TCMDC: Inhibition of Plasmodium falciparum Dd2 in whole red blood cells, using parasite LDH activity as an index of growth. Test compounds present at 2uM.
A further assay relates to HepG2. In words: GSK_TCMDC: Percent inhibition of human HepG2 cell line. Test compounds present at 10uM.

As to `O=C(c1ccc(Br)o1)N1N=C(c2cccs2)CC1c1ccc(Br)cc1` (stereo unspecified), the Inhibition is 96% in the assay with Plasmodium falciparum [1], 45% in the assay with Plasmodium falciparum [2] and 5% in the assay on HepG2.
Taken in the same sequence, the figures for `Cc1c(CCC#N)c(NCc2ccccc2)n2c(nc3ccccc32)c1C#N` were 100%, 99% and 16%.
Taken in the same sequence, the figures for `CCc1c[nH]c2c(N(c3ccccc3)S(C)(=O)=O)cc(C(=O)N[C@@H](Cc3ccccc3)[C@H](O)CNCc3cccc(C(F)(F)F)c3)cc12.O=CO` were 93%, 98% and 20%.
Taken in the same sequence, the figures for `CC(C)CCN1CCCN(Cc2ccc(C(=O)Nc3ccc(C(C)(C)C)cc3)cc2)CC1.O=C(O)C(F)(F)F` were 92%, 12% and 49%.
For `CCN(CC)CCN(Cc1ccc(-c2ccc(C(F)(F)F)cc2)cc1)C(=O)Cn1c(CCc2ccc(F)cc2)nc(=O)c2sccc21.O=C(O)C(O)C(O)C(=O)O`, the Inhibition was 99% in the assay with Plasmodium falciparum [1], 90% with Plasmodium falciparum [2] and 100% with HepG2.
Taken in the same sequence, the figures for `Cc1ccc(Cn2ncc(N3CCC(N)CC3)c(Cl)c2=O)cc1NC(=O)Nc1ccc(-c2ccccc2)cc1.O=C(O)C(F)(F)F` were 90%, 25% and 29%.
Taken in the same sequence, the figures for `Cn1cncc1-c1ccc2ncnc(Nc3ccc4c(cnn4Cc4ccccc4)c3)c2c1` were 100%, 99% and 1%.
On the same counts, the results for `O=C(NCCCCCN1CCC(c2c[nH]c3ccccc23)CC1)c1ccc(-c2cccnc2)cc1` are 89%, 10% and 29%.
Regarding `Cc1cc(N[C@@H](Cc2ccccc2)C(=O)NCc2cccc(F)c2)nc(NCCc2cccs2)n1.O=C(O)C(F)(F)F`, the Inhibition in the assay with Plasmodium falciparum [1] is recorded as 99%; in the assay with Plasmodium falciparum [2], 22%; in the assay on HepG2, 9%.
Taken in the same sequence, the figures for `CCC(O)(C#Cc1c(C)nc(N)nc1N)CC` were 97%, 0% and 63%.
On the same counts, the results for `O=C(Nc1cc(Cl)ccc1-n1cncn1)C1(c2ccccc2)CC1` are 98%, 91% and 3%.
On the same counts, the results for `O=C(O)C(F)(F)F.Oc1ccc(CCNc2nc(NCc3ccccc3-c3ccccc3)nc(N3CCCNCC3)n2)cc1` are 95%, 20% and 26%.
Regarding `COc1ccc2nc3cc(Cl)ccc3c(NCCCCN3CCNCC3)c2c1.Cl`, the values for the Inhibition in the assay on Plasmodium falciparum [1], in the assay on Plasmodium falciparum [2] and with HepG2 were 100%, 75% and 29%, respectively.
On the same counts, the results for `Cc1ccc(NC(=O)c2ccc3ncccc3c2)cc1OC1CCN(Cc2ccsc2)CC1.O=C(O)C(F)(F)F` are 93%, 29% and 21%.
Taken in the same sequence, the figures for `CC(C)NCc1ccc(-c2ccc(NC(=O)c3ccc(Cl)cc3)cc2)cc1.O=C(O)C(F)(F)F` were 90%, 8% and 60%.
On the same counts, the results for `COc1ccc2nccc([C@@H](O)CN3CCC(NCc4cc5cc([N+](=O)[O-])ccc5[nH]4)CC3)c2c1.O=C(O)C(=O)O` are 99%, 57% and 29%.
As for `Cc1nn(-c2ccc(Cl)cc2)c2[nH]c(CN3CCN(c4cccc(Cl)c4)CC3)cc(=O)c12`, the Inhibition in the assay with Plasmodium falciparum [1] is 98%; in the assay on Plasmodium falciparum [2], 98%; with HepG2 it was 0%.
As to `Cc1ccc(CN(Cc2ccc(C(=O)N(C)C)cc2)Cc2ccc3c(c2)OCCO3)cc1C`, the Inhibition came to 91% in the assay on Plasmodium falciparum [1], 87% in the assay with Plasmodium falciparum [2] and 10% in the assay with HepG2.
As for `O=C(Nc1cccc(-c2nn3ccccc3c2-c2ccnc(Nc3ccc(NCCCN4CCOCC4)c(F)c3)n2)c1)c1c(F)cccc1F`, the figures for the Inhibition with Plasmodium falciparum [1], with Plasmodium falciparum [2] and with HepG2 were 100%, 97% and 86%, respectively.
On the same counts, the results for `CN1CCC(NCCS(=O)(=O)c2cccc(Nc3ccc(-c4cccc(F)c4)cn3)c2)CC1` are 99%, 0% and 27%.
On the same counts, the results for `CCCC(C)c1cnc2nc(N)nc(N)c2c1C` (stereo unspecified) are 95%, 1% and 67%.
On the same counts, the results for `CC(C)N1CCC(N(Cc2ccc(-c3ccc(C(F)(F)F)cc3)cc2)C(=O)Cn2c(CCc3cccc(F)c3F)nc(=O)c3cccnc32)CC1.O=C(O)C(O)C(O)C(=O)O` are 100%, 80% and 100%.
Turning to `Cc1[nH]c2ccccc2c1C(=O)C(C)Sc1nnc(-c2ccccc2F)o1` (stereo unspecified), the Inhibition with Plasmodium falciparum [1] was 99%; with Plasmodium falciparum [2], 99%; in the assay on HepG2, 24%.
For the compound `CN(CCCCNC(=O)c1ccc(-c2ccccc2)cc1)C1CCc2c(O)cccc2C1.O=C(O)C(=O)O` (stereo unspecified), the Inhibition with Plasmodium falciparum [1] is listed as 100%; in the assay on Plasmodium falciparum [2], 21%; with HepG2, 24%.
Consider `COc1cc(Nc2nccc(N3CCC(NC(=O)C(C)c4ccc(Cl)cc4)C3)n2)cc(OC)c1OC` (stereo unspecified), for which the Inhibition was determined as 97% in the assay on Plasmodium falciparum [1], 90% in the assay on Plasmodium falciparum [2] and 2% in the assay on HepG2.
On the same counts, the results for `COc1ccc2cc(C(=O)Nc3ccc4c(c3)CCN(C3CCC3)CC4)ccc2c1.O=C(O)C(F)(F)F` are 100%, 9% and 34%.
On the same counts, the results for `Cc1[nH]c(C)c(-c2ccc(-c3ccccc3Cl)nc2)c(=O)c1Br` are 97%, 96% and 0%.
